In PubChem BioAssay (NCI) one finds growth data, which are given here for 9 compounds.

What all share (assay): NCI-60 one-dose screen, 48 h (100 = growth as untreated, 0 = no growth, -100 = all killed)
Details in all cases: 10 µM unless noted

The subject of assay [1] is NCI-H23 lung.
The test system of assay [2] is NCI-H226 lung.
Assay [3] concerns NCI-H322M lung.
Assay [4] relates to HOP-62 NSCLC.
In assay [5] the test system is NCI-H460 lung.
Assay [6] has as its system HOP-92 NSCLC.
Assay [7] has as its system NCI-H522 lung.
Assay [8] deals with A549/ATCC NSCLC.
For assay [9], the system named is 786-0 renal.
For assay [10], the system named is COLO 205 colon.
The subject of assay [11] is DU-145 prostate.
Assay [12] deals with K-562 leukemia.
In assay [13] the test system is MALME-3M melanoma.
The test system of assay [14] is MDA-MB-231 breast.
The test system of assay [15] is RXF 393 renal.
Assay [16] relates to SF-268 CNS.
In assay [17] the test system is SF-295 CNS.
In assay [18] the test system is SF-539 CNS.
Assay [19] concerns UACC-257 melanoma.
Assay [20] has as its system M14 melanoma.

SMILES strings stand for the structures. Compounds without any hit were thinned out: in the full panel of roughly 83,000, 20% have a hit.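 Compound tested at a single concentration for 48 hours in 96-well plates; a percent growth value below 10 was scored as active.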 Values without a mark were called inactive. Activity calls are given as the source filed them.

Turning to `O=C(c1ccccc1)c1cc2ccccc2oc1=O`, the growth was 94.5% in [1]; 86.3% in [2]; 97.7% in assay [3]; 88.6% in assay [4]; 117% in assay [5]; 51.3% in assay [6]. Besides, the growth in assay [7] is 95%; in assay [8], 95.9%; in assay [9] it was 102%; in assay [10], 119%; in assay [11], 114%; in assay [12] it was 111%. Besides, the growth in [13] is 90.4%; in [14], 79.5%; in assay [15], 90%; in assay [16] it was 101%; in assay [17] it was 113%; in [18], 116%. For the same compound, the results for the growth in [19] and in assay [20] were 96.9% and 104%, respectively.
As to `CCC[CH2][Sn]1([CH2]CCC)[O]C2C(CO)OC(n3ccc(N)nc3=O)C2[O]1` (stereo unspecified), the growth is -42.1% (active) in assay [1]; -93.9% (active) in [2]; 33.3% in [3]; 22.7% in [4]; 12.1% in assay [5]; -56.3% (active) in [6]. Further, the growth in [7] is -78.9% (active); in assay [8], 68.1%; in assay [9], -89.9% (active); in assay [10], -79.4% (active); in [11] it was 2.15% (active); in [12], -17.7% (active). Moreover, the growth in [13] was -71.7% (active); in assay [14] it was -68.8% (active); in assay [16], -89.2% (active); in [18], -64.2% (active); in assay [19] it was -87.3% (active); in [20] it was -47.2% (active).
Consider `Cc1nc(Sc2nc3ccc([N+](=O)[O-])cc3s2)sc1C`, for which the growth is -3.96% (active) in [1]; 2.43% (active) in assay [2]; 89.2% in assay [3]; 72.2% in assay [4]; 11.7% in [5]; 1.28% (active) in [6]. Besides, the growth in [7] was -48.1% (active); in [8], 55.9%; in [9], 19.6%; in assay [10], 27.1%; in assay [11], 31.1%; in assay [12] it was 3.13% (active). The growth in assay [13] is -14.3% (active); in assay [14], -15.6% (active); in assay [15] it was -2.1% (active); in [16], 18.7%; in assay [17], 82.1%; in assay [19] it was 36.8%. In assay [20], the growth was 11.5%.
With `CCCC[n+]1c(/C=C\c2c(OC)cc(OC)cc2OC)ccc2ccccc21`, the growth was -4.06% (active) in assay [1]; 9.84% (active) in assay [2]; 4.8% (active) in assay [3]; 13.8% in assay [4]; -43.2% (active) in [5]; -20% (active) in assay [6]. The growth in assay [7] is -73.4% (active); in assay [8], -22.9% (active); in assay [9] it was 21.5%; in assay [10] it was -53.3% (active); in [11] it was 23%; in assay [12], 0.911% (active). For the same compound, the growth is 13% in assay [13]; -15.1% (active) in assay [14]; 22% in assay [16]; -74.7% (active) in assay [17]; 10.3% in [18]; -41.5% (active) in assay [19]. The growth in assay [20] is 9% (active).
For the compound `Cc1oc2c(C)c3oc(=O)cc(C)c3cc2c1CCl`, the growth was 84.9% in [1]; 75.5% in [2]; 75.9% in [3]; 92.3% in assay [4]; 91.8% in assay [5]; 58.5% in [6]. For the same compound, the growth was 54.7% in assay [7]; 88.5% in assay [8]; 84.2% in [9]; 83.8% in assay [10]; 72.8% in assay [11]; 59% in assay [12]. The growth in [13] was 95.8%; in assay [14] it was 81.7%; in assay [15] it was 83.6%; in assay [16] it was 75.9%; in assay [17], 87%; in assay [19], 88.9%. Moreover, the growth in assay [20] is 93.2%.
With `C/C(=N\NC(=S)N1CC2CCC(CC2)C1)c1ccccn1`, the growth was 30.4% in [1]; 11.7% in assay [2]; 4.2% (active) in assay [3]; 24% in assay [4]; -3.66% (active) in assay [5]; 34.1% in assay [6]. Besides, the growth in assay [7] was 16.8%; in assay [8], 5.42% (active); in assay [9], 3.86% (active); in [10], 4.4% (active); in assay [11], 19.4%; in assay [12] it was 3.3% (active). Besides, the growth in assay [13] was -1.66% (active); in [14] it was 15.7%; in assay [15], -7.47% (active); in assay [16], 15.5%; in assay [18] it was 3.7% (active); in [19], 5.97% (active). Further, the growth in assay [20] is -32.4% (active).
`Cc1nnc(N/N=C/c2ccc([N+](=O)[O-])o2)[nH]c1=O`: the growth in assay [1] is 22.6%; in assay [2], 16.2%; in [3], 16.6%; in assay [4], 11.3%; in [5] it was 11.3%; in assay [6], -35.8% (active). For the same compound, the growth in assay [7] is 17.1%; in assay [8] it was 28.5%; in [9] it was 14.9%; in [10], -56.5% (active); in assay [11], 19.4%; in [12], 10.7%. In addition, the growth was -30.8% (active) in assay [13]; 28.7% in [14]; 19.4% in assay [16]; -40.4% (active) in assay [17]; -8.83% (active) in assay [18]; 33.5% in assay [19]. Besides, in assay [20], the growth is 26.2%.
For `CCN1CCCC(Nc2cc(C)nc(/N=C(/N)Nc3ccc(Cl)c(Cl)c3)n2)C1` (stereo unspecified), the growth in assay [1] was 33.2%; in assay [2] it was 32.2%; in [3], -17.1% (active); in assay [4], -7.52% (active); in assay [5] it was -18.8% (active); in assay [6] it was -68.4% (active). Moreover, the growth is -69.5% (active) in [7]; -25.1% (active) in assay [8]; -82.7% (active) in [9]; -77.6% (active) in assay [10]; 30.3% in assay [11]; -69.2% (active) in assay [12]. For the same compound, the growth in [13] is -70.6% (active); in [14], -56.6% (active); in [15], -81.3% (active); in [16] it was -54.4% (active); in assay [18], -73.7% (active); in assay [19] it was -84.9% (active). Further, the growth in assay [20] was -77.9% (active).
Take `N=C(N)Sc1cccc[n+]1[O-]`: the growth in assay [1] was 55.6%; in [2] it was 78.7%; in assay [3], 68.9%; in assay [4], 79%; in [5] it was 21.8%; in assay [6], 104%. In addition, the growth in assay [7] was 37%; in assay [8] it was 54.5%; in [9], 76.7%; in assay [10] it was 39.8%; in assay [11], 35.5%; in assay [12] it was 33.2%. Besides, the growth in assay [13] is 22.2%; in [14], 59.6%; in assay [15], 22.2%; in assay [16] it was 62.6%; in [17], 68.7%; in [19], 58%. Also, in [20], the growth was 18.4%.
